“And” between values parts separate entries of the source, which are not always exact repeats. Identical values can stand only once. Compounds without any hit were thinned out: in the full panel of roughly 83,000, 20% have a hit.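 Growth was measured after 48 h exposure to one concentration of compound in 96-well plates. Values under 10 count as active.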 A number with no mark means an inactive call. The source made the active and inactive calls.
Experiments:
Experiment in all cases: NCI-60 one-dose screen, 48 h (100 = growth as untreated, 0 = no growth, -100 = all killed)
[1] = tested on: OVCAR-8 ovarian
[2] = tested on: OVCAR-5 ovarian
[3] = tested on: OVCAR-4 ovarian
[4] = tested on: SK-OV-3 ovarian
[5] = tested on: IGROV1 ovarian
[6] = tested on: OVCAR-3 ovarian
[7] = tested on: HS 578T breast
[8] = tested on: NCI/ADR-RES ovarian
[9] = tested on: T-47D breast
[10] = tested on: BT-549 breast
[11] = tested on: MDA-MB-435 melanoma
[12] = tested on: SW-620 colon
[13] = tested on: MCF7 breast
[14] = tested on: HCC-2998 colon
[15] = tested on: KM12 colon

For `CN(C)CCC(=O)c1c[nH]c2ccccc12`, the growth ([1]; 10 µM) was 112%, the growth ([2]; 10 µM) was 109% and the growth ([3]; 10 µM) was 111%. It also gave a growth ([4]; 10 µM) of 96.6%, a growth ([5]; 10 µM) of 106% and a growth ([6]; 10 µM) of 110%. For the same molecule, the growth ([7]; 10 µM) was 106%, the growth ([8]; 10 µM) was 110% and the growth ([9]; 10 µM) was 84.1%. For the same molecule, the growth ([10]; 10 µM) was 121%, the growth ([11]; 10 µM) was 107% and the growth ([12]; 10 µM) was 111%. It also gave a growth ([13]; 10 µM) of 93.2%, a growth ([14]; 10 µM) of 115% and a growth ([15]; 10 µM) of 102%.
`O=C(/C(=C/c1ccccc1)CBr)c1ccccc1` showed a growth ([1]; 10 µM) of 86.1%, a growth ([2]; 10 µM) of 122% and a growth ([3]; 10 µM) of 80.3%. For the same molecule, the growth ([4]; 10 µM) was 112%, the growth ([5]; 10 µM) was 90.9% and the growth ([6]; 10 µM) was 66.1%. The growth ([7]; 10 µM) was 82.9%, the growth ([8]; 10 µM) was 81.4% and the growth ([9]; 10 µM) was 77.5%. For the same molecule, the growth ([10]; 10 µM) was 112%, the growth ([11]; 10 µM) was 64% and the growth ([12]; 10 µM) was 17.3%. The growth ([13]; 10 µM) was 42.9%, the growth ([14]; 10 µM) was 108% and the growth ([15]; 10 µM) was 88.5%.
With `Cc1ccc2nc(N/N=C/c3ccc(C)s3)cc(C)c2c1` the growth ([13]; 100 µM) was -94% (active) and -100% (active).
In the case of `Cc1cc(NCCCN(C)C)c2ccc3c(ccc4c(NCCCN(C)C)cc(C)nc43)c2n1`, the growth ([1]; 10 µM) is reported as -24.6% (active), the growth ([2]; 10 µM) is reported as -15.4% (active) and the growth ([3]; 10 µM) is reported as -33.7% (active). For the same molecule, the growth ([4]; 10 µM) was -39.4% (active), the growth ([5]; 10 µM) was -73.4% (active) and the growth ([6]; 10 µM) was -58.3% (active). For the same molecule, the growth ([7]; 10 µM) was -42.7% (active), the growth ([8]; 10 µM) was -10.4% (active) and the growth ([9]; 10 µM) was -34.2% (active). The growth ([10]; 10 µM) was -91.4% (active), the growth ([11]; 10 µM) was -99.1% (active) and the growth ([12]; 10 µM) was -99.3% (active). For the same molecule, the growth ([13]; 10 µM) was -89% (active), the growth ([14]; 10 µM) was -66.1% (active) and the growth ([15]; 10 µM) was -97.6% (active).
For `CCCCCCCCCCCCCCCCCN`, the growth ([1]; 10 µM) was 104%, the growth ([2]; 10 µM) was 106% and the growth ([3]; 10 µM) was 102%. For the same molecule, the growth ([4]; 10 µM) was 96.8%, the growth ([5]; 10 µM) was 107% and the growth ([6]; 10 µM) was 108%. It also gave a growth ([7]; 10 µM) of 103%, a growth ([8]; 10 µM) of 115% and a growth ([9]; 10 µM) of 101%. It also gave a growth ([10]; 10 µM) of 106%, a growth ([11]; 10 µM) of 99.5% and a growth ([12]; 10 µM) of 97.1%. For the same molecule, the growth ([13]; 10 µM) was 100%, the growth ([14]; 10 µM) was 126% and the growth ([15]; 10 µM) was 110%.
For `COc1ccc2c(C)cc(N/N=C/c3sccc3C)nc2c1`, the growth ([13]; 100 µM) was -73.1% (active) and -100% (active).
Molecule `BrC/C=C/C[P+](c1ccccc1)(c1ccccc1)c1ccccc1` has a growth ([1]; 10 µM) of 28.3%, a growth ([2]; 10 µM) of 85.2% and a growth ([3]; 10 µM) of 98.8%. It also gave a growth ([4]; 10 µM) of 95.5%, a growth ([5]; 10 µM) of 83.8% and a growth ([6]; 10 µM) of 32.4%. The growth ([7]; 10 µM) was 92.4%, the growth ([8]; 10 µM) was 96.7% and the growth ([9]; 10 µM) was 10.7%. It also gave a growth ([10]; 10 µM) of 57.1%, a growth ([11]; 10 µM) of 28.4% and a growth ([12]; 10 µM) of 32.3%. For the same molecule, the growth ([13]; 10 µM) was 20.3%, the growth ([14]; 10 µM) was 71.9% and the growth ([15]; 10 µM) was 16.1%.
`S=c1[nH]nc(Cc2ccccc2)c(=S)[nH]1` showed a growth ([1]; 10 µM) of 104%, a growth ([2]; 10 µM) of 107% and a growth ([3]; 10 µM) of 98%. For the same molecule, the growth ([4]; 10 µM) was 99.6%, the growth ([5]; 10 µM) was 102% and the growth ([6]; 10 µM) was 95.4%. The growth ([7]; 10 µM) was 101%, the growth ([8]; 10 µM) was 100% and the growth ([9]; 10 µM) was 90.4%. The growth ([10]; 10 µM) was 109%, the growth ([11]; 10 µM) was 106% and the growth ([12]; 10 µM) was 109%. The growth ([13]; 10 µM) was 96.5%, the growth ([14]; 10 µM) was 103% and the growth ([15]; 10 µM) was 93.2%.
In the case of `O=c1[nH]cc(F)c(=O)[nH]1`, the growth ([1]; 10 µM) is reported as 53.1%, the growth ([1]; 50 µM) is reported as 46.7% and the growth ([2]; 10 µM) is reported as 82.1% and 70.7%. The growth ([2]; 25 µM) was 44.3%, the growth ([2]; 50 µM) was 73% and the growth ([3]; 10 µM) was 72.6% and 107%. The growth ([3]; 25 µM) was 59.4%, the growth ([3]; 50 µM) was 68.5% and the growth ([4]; 10 µM) was 70% and 74.7%. The growth ([4]; 25 µM) was 77.5%, the growth ([5]; 10 µM) was 54.3% and 44.1% and the growth ([5]; 25 µM) was 51.2%. The growth ([5]; 50 µM) was 46.2%, the growth ([6]; 10 µM) was 52.5% and 72.2% and the growth ([6]; 25 µM) was 47.4%. The growth ([6]; 50 µM) was 31%, the growth ([7]; 10 µM) was 99% and the growth ([7]; 25 µM) was -10.8% (active). For the same molecule, the growth ([7]; 50 µM) was 58.8%, the growth ([8]; 10 µM) was 67.2% and 63.5% and the growth ([8]; 25 µM) was 47.6%. For the same molecule, the growth ([8]; 50 µM) was 56.5%, the growth ([9]; 10 µM) was 64.4% and 52.8% and the growth ([9]; 25 µM) was 56.7%. For the same molecule, the growth ([10]; 10 µM) was 57.2% and 54.6%, the growth ([10]; 25 µM) was 37.8% and the growth ([10]; 50 µM) was 60.6%. The growth ([11]; 10 µM) was 42.3% and 50.9%, the growth ([11]; 25 µM) was 36.6% and the growth ([11]; 50 µM) was 42.2%. For the same molecule, the growth ([12]; 10 µM) was 60.1% and 77.8%, the growth ([12]; 25 µM) was 50.1% and the growth ([12]; 50 µM) was 43.4%. For the same molecule, the growth ([13]; 10 µM) was 29.6% and 18.3%, the growth ([13]; 25 µM) was 11.5% and the growth ([13]; 50 µM) was 18.2%. For the same molecule, the growth ([14]; 10 µM) was 18.9%, the growth ([14]; 25 µM) was -17.8% (active) and the growth ([14]; 50 µM) was 35.7%. The growth ([15]; 10 µM) was 47% and 42.4%, the growth ([15]; 25 µM) was 40.7% and the growth ([15]; 50 µM) was 32%.

Reference: PubChem BioAssay (NCI)
